CtBP-E1A blk: blocks the CtBP interaction with E1A; AlphaScreen GST-E1A/His-CtBP binding, 1536-well; active compounds read low; activity change, % (test concentration not listed); 340,000 compounds, 0.49% hits; note: % is set by controls: 0 for no effect and ±100 for the full control effect
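Homogeneous bead-based format: GST-tagged E1A captured on glutathione donor beads, His-tagged CtBP on nickel acceptor beads; compounds precede bead addition by 2 h at 37 °C.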
GLS inh: inhibitors of human glutaminase (GLS); O94925; GLS enzymatic activity, qHTS titration; Potency, µM (highest dose often 45.5 µM), without a hit: at the top dose activity change, negative = inhibition, hits mostly inhibitors; 410,000 compounds, 0.21% hits; AID 624170; active = well fitted inhibition curve with a large enough effect; inconclusive = small, poorly fitted or top-dose-only effect, or another doubt; inactive = no such curve, though single readings can be large or run the other way; note: potency is the fitted concentration of half-maximal effect; % is set by controls: 0 for no effect and ±100 for the full control effect
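Human kidney-isoform GLS in 45 mM KH2PO4 pH 8.2, 0.02% Tween-20, with compound, started with 1mM L-Glutamine (added stock). Glutamate oxidase/HRP/Amplex red coupled fluorescence read at start and after 30 min at RT.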
Menin-MLL FL inh: inhibitors of human menin-MLL interaction, wild-type MLL peptide; Fluorescence polarization, fluorescein-MLL peptide displacement from menin; FP activity change, % at 61.4 µM; 290,000 tested, under 10 active; AID 1766; active = well fitted curve in the direction sought with a large enough effect in the polarisation, not every such curve was filed as active; inconclusive = small, poorly fitted or top-dose-only effect, or effect the other way, or a change in a side signal; inactive = no such curve, though single readings can be large or run the other way; the % refers to the polarisation; note: % of control where 0% means no effect
Six1-Eya2 inh: inhibitors of human Six1/Eya2 interaction; Q15475+O00167; AlphaScreen GST-Six1/His-Eya2 binding, biochemical; active compounds read low; activity change, % (test concentration not listed); 360,000 compounds, 0.56% hits; note: % is set by controls: 0 for no effect and ±100 for the full control effect
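AlphaScreen luminescence read after one hour at 37 °C in darkness. Pin-transferred compounds met GST-Six1 and His-Eya2 protein (5X stock 250 nM/500 nM) plus glutathione donor and Ni-chelate acceptor beads (5X, 50 ug/mL).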
Menin MLL FP TR: displaces Texas Red mutant MLL peptide from human menin. Menin + Texas Red MLL mutant peptide, fluorescence polarization. O00255. 270,000 compounds, 0.23% hits. AID 1768. Potency, µM (doses to about 61.6 µM), without a hit: at the highest dose FP activity change, negative = inhibition, actives largely listed as inhibitors; active = well fitted inhibition curve with a large enough effect in the polarisation, with a control signal flat, not every such curve was filed as active; inconclusive = small, poorly fitted or top-dose-only effect, or effect the other way, or a change in a side signal; inactive = no such curve, though single readings can be large or run the other way; the % refers to the polarisation; note: potency is the fitted concentration of half-maximal effect; % of control where 0% means no effect
MLL CXXC-DNA inh: MLL CXXC-DNA interaction inhibition | Q03164 | MLL-CXXC / FITC-HOXA9 DNA fluorescence polarization | Potency, µM (series often up to 115 µM), inactives show at the highest dose activity change, negative = inhibition, actives largely listed as inhibitors | 290,000 compounds, 0.037% hits | AID 2662; active = well fitted inhibition curve with a large enough effect in the polarisation, with a control signal flat, not every such curve was filed as active; inconclusive = small, poorly fitted or top-dose-only effect, or effect the other way, or a change in a side signal; inactive = no such curve, though single readings can be large or run the other way; the % refers to the polarisation; note: potency is the fitted concentration of half-maximal effect
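Purified MLL-CXXC (added from a 7 uM solution) was preincubated 5 min at ambient with pinned compounds in 50 mM Tris-HCl pH 7.5, 50 mM NaCl, 1 mM DTT, 0.05% BSA. Fluorescein-labeled HOX-A9 DNA (50 nM solution) followed, 30 min, then polarization read.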
* hit, by the source's call; ? = inconclusive; / = no result shown; [ ] = dose if it differs, or a comment. Only some compounds are listed: those with a hit (about 0.83% of all), similar ones and a draw of the others. Cut-off read from the data, not from the text of the source, unless noted: active = activity change below about -65%; inconclusive = mostly about -30% to -63%; inactive = weaker than that.

SMILES	CtBP-E1A blk	GLS inh	Menin-MLL FL inh	Six1-Eya2 inh	Menin MLL FP TR	MLL CXXC-DNA inh
CCC1(C)Cc2c(sc3nc(NC)n(C)c(=O)c23)CO1 (centres undefined)	-16	1%	-1	-20	-1%	-8%
CCn1c(SCc2nc3sc(C(=O)O)c(C)c3c(=O)[nH]2)nc2ccccc21	-8	?	?	-68*	17%	?
CC1=C/C(=N\Nc2ccccc2[N+](=O)[O-])CC(C)(C)C1	-68*	0%	9	-69*	-3%	-14%
Cc1nc2ccccc2c(=O)n1/N=C/c1cc(Br)ccc1O	-65*	43%	10	?	?	?
COc1cc(/C=C/C(=O)Nc2ccc3nc4n(c(=O)c3c2)CCCC4)cc(OC)c1OC	?	-9%	0	-85*	-28%	-6%
CCCCCCCCCCCCCC[N+](C)(C)Cc1ccccc1	/	-13%	-1	/	-16%	15%
Cc1cc(C)n(-c2ccc(C(=O)Nc3ccc(C)c(S(=O)(=O)N4CCOCC4)c3)cc2)n1	-76*	-24%	7	-73*	/	18%
O=C(c1ccccc1)N1CCCc2ccccc21	7	-2%	3	1	-11%	2%
Nc1nc(-c2ccc(Cl)cc2)c(N=Nc2ccc(S(=O)(=O)N3CCOCC3)cc2)s1	-8	1%	5	-13	?	10%
O=C(N/N=C/c1ccc2c(c1)OCO2)c1ccc2c(c1)OCCO2	-14	-8%	5	-17	12%	-7%
Cc1ccc(CNC(=O)CCS(=O)(=O)c2ccc(Cl)cc2)cc1	1	-12%	4	-3	5%	4%
CCc1ccc(NC(=O)CN2C(=O)CCSc3ccccc32)cc1	/	2%	/	/	/	/
O=[N+]([O-])c1ccc(Oc2cccc3cccnc23)c([N+](=O)[O-])c1	-79*	11%	?	?	11%	6%
CC(C)CCCC(C)C1CCC2C3CC[C@H]4CC(=O)CC[C@@]4(C)C3CC[C@@]12C (some centres undefined)	/	/	3	/	4%	/
O=[N+]([O-])c1cc(Cl)ccc1N1CCCCC1	-24	-11%	-6	?	4%	1%
Cc1cccc(C(=O)NNS(=O)(=O)c2ccccc2)c1O	-15	6.3µM*	2	2	-8%	-1%
Cc1ccc2nc(NC(=O)c3cccc(-c4cc5ccccc5oc4=O)c3)sc2c1	-7	3%	0	-8	22µM*	13%
Cc1cc(C(=O)N/N=C/c2c(CO)cnc(C)c2O)c2ccccc2n1	-99*	13%	/	-92*	/	25%
COc1ccc(NS(=O)(=O)c2ccc(NC(=S)NCC3CCCO3)cc2)cc1 (centres undefined)	2	-1%	/	-4	/	15%
CCC(=O)c1ccc2c(c1)N(CCCN1CCN(CCO)CC1)c1ccccc1S2	/	51%	1	/	-7%	12%
CCOC(=O)C1CCCN(C(=O)c2cc(-c3ccco3)nc3ccccc23)C1 (centres undefined)	-2	13µM*	/	?	/	/
Oc1c(Cl)cc(Cl)cc1/C=N/NC(=S)NC1CC2C=CC1C2 (centres undefined)	-82*	27%	13	?	/	11%
CCOc1ccc(/C=C/C2=Cc3c(sc(NC(=O)CSc4n[nH]c(N)n4)c3C#N)C(C)(C)C2)cc1	-15	24%	?	-11	7.9µM*	-23%
O=C(CSc1ccccn1)N/N=C/c1cc([N+](=O)[O-])ccc1O	/	3%	-5	-88*	/	8%
Cc1ccc(/C=N/NC(=O)CNC(=O)c2cccs2)cc1	2	0%	/	1	/	25%
CCC(C)[C@H](NC(=O)OC(C)(C)C)C(=O)N/N=C/c1cccc2nccnc12 (some centres undefined)	-27	-6%	1	-16	9%	-1%

Screens deposited in PubChem BioAssay by National Center for Advancing Translational Sciences (NCATS).
